D2 PAM-1: HTS Assay for Positive Allosteric Modulators of the Human D2 Dopamine Receptor: Primary Screen for Potentiators; HEK293 T-REx D2, calcium flux, EC20 dopamine potentiation; D(2) dopamine receptor (Homo sapiens), P14416; 340,000 tested, 0.34% active; potentiation, % at 10 µM; AID 485347, 2010;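 active means potentiation over 3 SD above the plate norm, cut at about 30% in these data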
Target sequence (P14416 whole entry, looked up): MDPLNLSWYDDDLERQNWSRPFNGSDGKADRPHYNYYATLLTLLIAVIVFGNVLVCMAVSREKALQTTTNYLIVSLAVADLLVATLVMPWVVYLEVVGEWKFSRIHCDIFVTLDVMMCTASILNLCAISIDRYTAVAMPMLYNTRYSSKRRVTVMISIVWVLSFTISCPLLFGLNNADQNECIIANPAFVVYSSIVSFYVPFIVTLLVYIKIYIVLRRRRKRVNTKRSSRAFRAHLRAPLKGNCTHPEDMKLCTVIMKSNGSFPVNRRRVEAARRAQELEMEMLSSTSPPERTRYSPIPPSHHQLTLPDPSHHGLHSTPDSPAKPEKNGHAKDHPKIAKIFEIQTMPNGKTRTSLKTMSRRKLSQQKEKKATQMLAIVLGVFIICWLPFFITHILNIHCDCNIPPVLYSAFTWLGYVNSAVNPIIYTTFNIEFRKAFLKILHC
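Using a no-wash calcium dye in inducible, force-coupled HEK293 Trex cells expressing D2, we tracked fluorescence each second for 180 s after compound, then for 180 s after EC20 dopamine to detect augmented signalling.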
D2 ag-1: Beta-Arrestin HTS for Positive Allosteric Modulators of the Human D2 Dopamine Receptor: Agonists. D(2) dopamine receptor (Homo sapiens), P14416. DiscoveRx PathHunter D2 beta-arrestin, luminescence, 90 min; 100% = 57 uM dopamine signal. activation, % (no concentration beside the values). 360,000 tested, 0.084% active. AID 624465, 2012; in the data active means activation above about 40%; inconclusive means between about 15% and that limit
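Agonist mode: compounds alone added to overnight-plated D2 PathHunter cells for 90 min at 37 C, with 57 uM final dopamine (EC100) defining full response. Beta-arrestin recruitment detected by chemiluminescent reagent, read after 1 h at ambient temperature.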
D2 ag-2: HTS Assay for Allosteric Agonists of the Human D2 Dopamine Receptor: Primary Screen for Agonists; D(2) dopamine receptor (Homo sapiens), P14416; HEK293 T-REx D2 cells, calcium flux agonist mode; activation, % at 2 µM; 340,000 tested, 0.53% active; AID 485358, 2010;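 active means activation over 3 SD above normal in the single-dose calcium agonist read, cut at about 30% in these data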
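Agonism scored from kinetic calcium signal (1 read/sec, 180 s) following compound pin transfer, after a 10 s baseline. Cells: HEK293 Trex line expressing inducible D2 receptor coupled to calcium, dye-loaded after overnight culture at 30 C.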
D2 antagonist: HTS Assay for Allosteric Antagonists of the Human D2 Dopamine Receptor: Primary Screen for Antagonists; 340,000 tested, 2% active; inhibition, % at 10 µM; HEK293 TREx D2 cells, calcium flux, dopamine EC80; in the data active means inhibition above about 30%; inactive means below that, where a call was filed
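Calcium flux kinetic readout in an inducible HEK293 TREx D2 line plated overnight at 30 C. After 180 s compound exposure, an EC80 dopamine challenge follows with another 180 s kinetic read to detect antagonism.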
D2 PAM-2: Beta-Arrestin HTS for Positive Allosteric Modulators of the Human D2 Dopamine Receptor: Potentiators; D(2) dopamine receptor (Homo sapiens), P14416; DiscoveRx D2 beta-arrestin cells, luminescence, 90 min; 100% = 57 uM dopamine signal; potentiation, % (test concentration not listed); 360,000 tested, 0.23% active; AID 624464, 2012; in the data active means potentiation above about 50%; inconclusive means mostly about 30% to 49%
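PathHunter D2 cells, attached overnight at 37 deg C, received compound in DMSO plus dopamine at EC20 (50 nM final) for 90 min at 37 deg C. Beta-arrestin recruitment was read as luminescence after 1 h with detection reagent at ambient temperature.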
LDHA block: qHTS assay for inhibitors of human lactate dehydrogenase; L-lactate dehydrogenase A chain (Homo sapiens), P00338; purified LDHA, NADH/diaphorase-resazurin fluorescence; hits give low values; activity change, % (values are at about 110 or 230 µM); 480,000 tested, 0.15% active; AID 1347041, 2019; in the data active means activity change below about -30%; inconclusive means mostly about -25% to -30%
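Resorufin fluorescence (ex540/em590), read at 0 and 20 min after diaphorase/resazurin addition, reports the NADH left after a 5 min room-temperature reaction of 2 nM human LDH5 with 0.06 mM NADH and 0.2 mM pyruvate.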
A number is an active result. Only some compounds are listed: those with a hit (about 2.1% of all), similar ones and a draw of the others.

How did O=C(CCc1ccc(Oc2cc([N+](=O)[O-])cc([N+](=O)[O-])c2)cc1)N1CCCCC1 do in these assays?
D2 PAM-1: inactive; D2 ag-1: inconclusive; D2 ag-2: inactive; D2 antagonist: inactive; D2 PAM-2: 58; LDHA block: inactive

What do the screens show for `Cc1ccc2nc(C)cc(C(=O)NC3CCN(C(=O)c4ccccc4)CC3)c2c1`?
LDHA block: inactive

How did N#CNC(=O)c1ccc(-n2cccc2/C=C2\NC(=O)N(CC(=O)Nc3ccccc3F)C2=O)cc1 do in these assays?
LDHA block: inactive

Results for Cn1c(CC(=O)Nc2cccc(C(F)(F)F)c2)nnc1SCC(=O)c1ccc(C#N)cc1 ?
LDHA block: -32

How did Cc1nc2sc(C(c3ccccc3)N3CCN(C)CC3)c(O)n2n1 (stereo not given) do in these assays?
D2 PAM-1: inactive; D2 ag-1: inactive; D2 ag-2: inactive; D2 antagonist: 47; D2 PAM-2: inactive; LDHA block: inactive

What do the screens show for `CCOC(=O)CC(NC(C)=O)c1ccc([N+](=O)[O-])cc1` (stereo not given)?
D2 PAM-1: inactive; D2 ag-1: inactive; D2 ag-2: inactive; D2 antagonist: inactive; D2 PAM-2: inactive; LDHA block: inactive

How did N/C(=N\OC(=O)c1ccc(Cl)c(Cl)c1)c1cccnc1 do in these assays?
D2 PAM-1: inactive; D2 ag-1: inconclusive; D2 ag-2: inactive; D2 antagonist: inactive; D2 PAM-2: 117; LDHA block: inactive

Results for O=C(Nc1ccnn1C1CCN(Cc2cccnc2)CC1)c1ccccc1Cl ?
D2 PAM-1: inactive; D2 ag-1: inactive; D2 ag-2: inactive; D2 antagonist: inactive; D2 PAM-2: inactive; LDHA block: inactive

What do the screens show for `COc1ccc(C(=O)/C(C#N)=C\c2cc(Br)c(O)c(OC)c2)cc1`?
LDHA block: inactive

How did CCc1cc(=O)n2[nH]c(C)c(-c3ccc(OC)cc3)c2n1 do in these assays?
D2 PAM-1: inactive; D2 ag-1: inactive; D2 ag-2: inactive; D2 antagonist: 33.7; D2 PAM-2: inactive; LDHA block: inactive

What do the screens show for `COc1ccc(-n2nc(C(=O)N(C)C)nc2-c2ccccc2)cc1`?
D2 PAM-1: inactive; D2 ag-1: inactive; D2 ag-2: inactive; D2 antagonist: 31; D2 PAM-2: inactive; LDHA block: inactive

How did COc1ccc(NC(=O)c2ccc(OCC3CCCO3)cc2)cc1OC (stereo not given) do in these assays?
D2 PAM-1: inactive; D2 ag-1: inactive; D2 ag-2: inactive; D2 antagonist: inactive; D2 PAM-2: inactive; LDHA block: inactive

Results for CCOc1ccc(Br)cc1S(=O)(=O)N1CCCC1 ?
D2 PAM-1: inactive; D2 ag-1: inactive; D2 ag-2: inactive; D2 antagonist: 54; D2 PAM-2: inactive; LDHA block: inactive

How did COc1ccc(S(=O)(=O)N2CCCCC2)cc1NC(=O)Cc1cccs1 do in these assays?
D2 PAM-1: inactive; D2 ag-1: inactive; D2 ag-2: inactive; D2 antagonist: 38; D2 PAM-2: inactive; LDHA block: inactive

Results for O=C(Nc1ccncc1)c1cc2ccccc2cc1O ?
D2 PAM-1: inactive; D2 ag-1: inconclusive; D2 ag-2: inactive; D2 antagonist: inactive; D2 PAM-2: 137; LDHA block: inactive

Results for OC(COc1cccc2ccccc12)CN1CCCC1 (stereo not given) ?
D2 PAM-1: 73; D2 ag-1: inactive; D2 ag-2: inactive; D2 antagonist: inactive; D2 PAM-2: inactive; LDHA block: inactive

How did COc1ccc(NC(=O)COC(=O)CCCOc2ccc(Cl)cc2Cl)cc1 do in these assays?
D2 PAM-1: inactive; D2 ag-1: inactive; D2 ag-2: inactive; D2 antagonist: 40; D2 PAM-2: inactive; LDHA block: inactive

What do the screens show for `CC(Nc1ccc(NS(C)(=O)=O)cc1)C(=O)Nc1ccc(Cl)cn1` (stereo not given)?
LDHA block: inactive

What do the screens show for `O=C(CCC(=O)N1CCOc2ccc(Cl)cc21)NCCCN1CCOCC1`?
D2 PAM-1: inactive; D2 ag-1: inactive; D2 ag-2: inactive; D2 antagonist: inactive; D2 PAM-2: inactive; LDHA block: inactive

How did Cc1ccc(-c2cnc(CCC(=O)N(C)CC(=O)Nc3ccccc3Br)o2)cc1C do in these assays?
LDHA block: inactive

What do the screens show for `O=C(COC(=O)c1cc2ccccc2[nH]1)c1ccc2ccccc2c1`?
LDHA block: inactive

Results for CC(C)(C)NC(=O)C1CC(=O)OC12CCCCC2 (stereo not given) ?
D2 PAM-1: inactive; D2 ag-1: inactive; D2 ag-2: inactive; D2 antagonist: inactive; D2 PAM-2: inactive; LDHA block: inactive

How did CN(Cc1ccccc1)c1oc(-c2cccc(Cl)c2)nc1C#N do in these assays?
LDHA block: inactive

How did O=C(COc1ccc(/C=N/NC(=O)c2ccncc2)cc1)Nc1ccc([N+](=O)[O-])cc1 do in these assays?
D2 ag-1: inactive; D2 ag-2: inactive; D2 antagonist: 42; D2 PAM-2: inactive; LDHA block: inactive

How did CCOC(=O)c1c(C)n(C)c2ccc(OCC(O)CN3CCN(C)CC3)cc12 (stereo not given) do in these assays?
D2 PAM-1: inactive; D2 ag-1: inactive; D2 ag-2: inactive; D2 antagonist: inactive; D2 PAM-2: inactive; LDHA block: inactive

Results for C/C(=N/Nc1ccc(S(N)(=O)=O)cc1[N+](=O)[O-])c1ccc(C)cc1 ?
LDHA block: inactive

What do the screens show for `CC(=O)C(C(C)=O)c1c(Cl)c(O)c(O)c2c(C(=O)c3ccccc3)coc12`?
D2 PAM-1: inactive; D2 ag-1: inconclusive; D2 ag-2: inactive; D2 antagonist: inactive; D2 PAM-2: 103; LDHA block: inactive

What do the screens show for `CC(=O)N1c2ccc(S(=O)(=O)N3CCC(C(=O)Nc4cccc(Cl)c4)CC3)cc2CC1C` (stereo not given)?
D2 PAM-1: inactive; D2 ag-1: inactive; D2 ag-2: inactive; D2 antagonist: 41; D2 PAM-2: inactive; LDHA block: inactive

How did O=C(NCCNC(=O)c1cc2ccccc2[nH]1)C(=O)Nc1cccc2ccccc12 do in these assays?
LDHA block: inactive

Results for CCOC(=O)N1CCC(N2CCN(S(=O)(=O)c3ccc(OC)cc3)CC2)CC1 ?
D2 PAM-1: inactive; D2 ag-1: inactive; D2 ag-2: inactive; D2 antagonist: inactive; D2 PAM-2: inactive; LDHA block: inactive

Results for O=C(CC1SC(N2CCCCC2)=NC1=O)Nc1cccc(C(F)(F)F)c1 (stereo not given) ?
D2 PAM-1: inactive; D2 ag-1: inactive; D2 ag-2: inactive; D2 antagonist: 79; D2 PAM-2: inactive; LDHA block: inactive

Compound activity (PubChem BioAssay)
